Measured values: PubChem BioAssay (Tox21)
Records with an inconclusive call do not appear. Calls of active or inactive are those of the source. Calls follow the shape of the dose curve; as a rule, active = well fitted curve in the direction sought with a large enough effect in the repeat runs; inconclusive = weak or mixed curves; inactive = no such curve, though single readings can be large; an effect the other way counts as inactive or inconclusive.

Tested on: not listed separately
Test: qHTS assay to identify small molecule agonists of the retinoic acid receptor (RAR) signaling pathway (AID 1159553); also: potency is read from the fitted curve at half-maximal effect
Conditions: C3RL4 RARE luciferase reporter, agonist, 6 h; series mostly up to 73.3 µM; activation: at the top concentration
Summary of the method: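 Luminescence was measured 30 min after luciferase reagent addition at room temperature. Before that, C3RL4 reporter cells (1,000 per well, plated overnight) were treated with compound for 6 hr at 37 C and 5% CO2.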
% is scaled to controls: 0 for no effect and ±100 for the full control effect.

| Compound | activation | Potency |
| --- | --- | --- |
| Nc1nc(Cl)cc(Cl)n1 | 0.366% (inactive) |  |
| Cc1ccc(NC(N)=O)cc1 | 0.43% [at 94.8 µM] (inactive) |  |
| CCCC(=O)C(CC)Sc1ccoc1C (centres undefined) | 0.226% (inactive) |  |
| Cc1ccc(O)c(C(=O)c2ccccc2)c1 | -1.06% [at 94.8 µM] (inactive) |  |
| CCOC(=O)c1ccc(N(C)C)cc1 |  | 15.4 µM (active) |
| COC(=O)c1c(C)cc(O)c(C)c1O | 0.0138% (inactive) |  |
| COc1cc(NS(=O)(=O)c2ccc(N)cc2)ncn1 | -0.556% (inactive) |  |
| Clc1ccc2c(c1)Nc1ccccc1S2 | 2.91% (inactive) |  |
| O=Cc1ccccc1S(=O)(=O)O | 0.656% (inactive) |  |
| CC(C)(O)c1ccc(C(C)(C)O)cc1 | 0.108% (inactive) |  |
| COc1cc(C(=O)NC2CCCNC2)cc(OC)c1OC (centres undefined) | 3.68% (inactive) |  |
| Cc1nc2ccc(Cl)cc2[nH]1 | 3.2% (inactive) |  |
| COC(=O)C(c1ccccc1Cl)N1CCc2sccc2C1 (centres undefined) | -1.52% (inactive) |  |
| CC1(C)S[C@@H]2[C@H](NC(=O)Cc3ccccc3)C(=O)N2[C@H]1C(=O)O (tested in a mixture with another compound) | 0.724% (inactive) |  |
| CCCCC(CC)CCC(CC(C)C)OS(=O)(=O)O (centres undefined) | 1.27% (inactive) |  |
| Nc1cc(S(=O)(=O)O)ccc1O | -0.282% (inactive) |  |
| O=C(O)COc1ccc2ccccc2c1 | 0.0238% (inactive) |  |
| O=S(=O)(O)CC(O)CCl (centres undefined) | 5.6% (inactive) |  |
| O=C(c1ccccc1)c1cccc(O)c1 | 7.47% [at 94.8 µM] (inactive) |  |

| Compound | activation | Potency |
| --- | --- | --- |
| O=C1Nc2ccccc2C1=O | -2.23% (inactive) |  |
| CCCC(C)C(O)CC (centres undefined) | 1.51% (inactive) |  |
| Cc1cc(N)no1 | 0.835% [at 94.8 µM] (inactive) |  |
| NNC(=O)OCc1ccccc1 | 7.96% (inactive) |  |
| CCCCCCC(O)CO (centres undefined) | -0.155% (inactive) |  |
| C=CCOC(=O)CCCCCCCC | 0.174% [at 94.8 µM] (inactive) |  |
| Cc1cc(C)c(C)c(C)c1 | 0.084% (inactive) |  |
| Cc1cc2c(cc1CC(=O)c1sccc1S(=O)(=O)Nc1onc(C)c1Cl)OCO2 | 0.267% (inactive) |  |
| C=C(C)C(=O)OCCOC1CC2CC1C1C=CCC21 (centres undefined) | 7.87% [at 94.8 µM] (inactive) |  |
| O=C(O)CCCCCCCCCC(=O)O | -0.451% (inactive) |  |
| CC(=O)OC1CCC(C(C)(C)C)CC1 (centres undefined) | -0.463% (inactive) |  |
| CCCCCCCCCCCBr | -1.62% (inactive) |  |
| Cc1cc(=O)oc2cc(O[C@@H]3SC[C@@H](O)[C@H](O)[C@H]3O)ccc12 | 2.85% (inactive) |  |
| CCN1CCN(C(=O)N[C@@H](C(=O)N[C@@H]2C(=O)N3[C@@H]2SC(C)(C)[C@H]3C(=O)O)c2ccccc2)C(=O)C1=O | -0.918% (inactive) |  |
| CC[N+](C)(CC)CC | 1.04% (inactive) |  |
| COc1cc(OC)cc(OC)c1 | -2.25% (inactive) |  |
| O=S(=O)(O)c1ccc(Cl)cc1 | -1.25% (inactive) |  |
| CC1=C(O)C(=O)CO1 | 1.11% (inactive) |  |
| CCOC(=O)CN1CCCC1=O | -0.191% (inactive) |  |

Tested on: not listed separately
Test: qHTS assay to identify small molecule antagonists of the estrogen related receptor (ERR) signaling pathway from Tox21 library - cell viability counter screen (AID 1224834); also: nearly all actives have a fitted effect of over 30% in size
Conditions: ERR reporter cells viability, CellTiter-Fluor, 17.5 h; series mostly up to 92.4 µM; viability change, negative = cytotoxic: at the top concentration
Summary of the method: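 CellTiter-Fluor fluorescence, read after 30 min at 37 C, measures viability of ERR cells. Cells plated at 2,000/well and incubated 6 h before pin-tool compound addition, then exposed 17.5 hours at 37 C.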

| Compound | viability change, negative = cytotoxic |
| --- | --- |
| Nc1nc(Cl)cc(Cl)n1 | 1.2% (inactive) |
| Cc1ccc(NC(N)=O)cc1 | 1.53% (inactive) |
| CCCC(=O)C(CC)Sc1ccoc1C (centres undefined) | 0.047% (inactive) |
| Cc1ccc(O)c(C(=O)c2ccccc2)c1 | -5.24% (inactive) |
| CCOC(=O)c1ccc(N(C)C)cc1 | 0.0636% (inactive) |
| COC(=O)c1c(C)cc(O)c(C)c1O | -7.54% (inactive) |
| COc1cc(NS(=O)(=O)c2ccc(N)cc2)ncn1 | 1.52% [at 42.5 µM] (inactive) |
| Clc1ccc2c(c1)Nc1ccccc1S2 | 0.673% [at 42.5 µM] (inactive) |
| O=Cc1ccccc1S(=O)(=O)O | 1.95% (inactive) |
| CC(C)(O)c1ccc(C(C)(C)O)cc1 | 0.321% (inactive) |
| COc1cc(C(=O)NC2CCCNC2)cc(OC)c1OC (centres undefined) | 1.16% [at 42.5 µM] (inactive) |
| Cc1nc2ccc(Cl)cc2[nH]1 | 2.06% (inactive) |
| COC(=O)C(c1ccccc1Cl)N1CCc2sccc2C1 (centres undefined) | 1.24% [at 42.5 µM] (inactive) |
| CC1(C)S[C@@H]2[C@H](NC(=O)Cc3ccccc3)C(=O)N2[C@H]1C(=O)O (tested in a mixture with another compound) | -13.9% [at 42.5 µM] (inactive) |
| CCCCC(CC)CCC(CC(C)C)OS(=O)(=O)O (centres undefined) | 0.118% (inactive) |
| Nc1cc(S(=O)(=O)O)ccc1O | -0.329% (inactive) |
| O=C(O)COc1ccc2ccccc2c1 | 3.21% (inactive) |
| O=S(=O)(O)CC(O)CCl (centres undefined) | 3.68% (inactive) |
| O=C(c1ccccc1)c1cccc(O)c1 | -3.43% (inactive) |

| Compound | viability change, negative = cytotoxic |
| --- | --- |
| O=C1Nc2ccccc2C1=O | -0.27% (inactive) |
| CCCC(C)C(O)CC (centres undefined) | 7.41% (inactive) |
| Cc1cc(N)no1 | 0.011% (inactive) |
| NNC(=O)OCc1ccccc1 | -3.29% (inactive) |
| CCCCCCC(O)CO (centres undefined) | -0.35% (inactive) |
| C=CCOC(=O)CCCCCCCC | 0.584% (inactive) |
| Cc1cc(C)c(C)c(C)c1 | -0.711% (inactive) |
| Cc1cc2c(cc1CC(=O)c1sccc1S(=O)(=O)Nc1onc(C)c1Cl)OCO2 | -5.66% [at 42.5 µM] (inactive) |
| C=C(C)C(=O)OCCOC1CC2CC1C1C=CCC21 (centres undefined) | 0.32% (inactive) |
| O=C(O)CCCCCCCCCC(=O)O | 2.15% (inactive) |
| CC(=O)OC1CCC(C(C)(C)C)CC1 (centres undefined) | 4.23% (inactive) |
| CCCCCCCCCCCBr | 0.652% [at 42.5 µM] (inactive) |
| Cc1cc(=O)oc2cc(O[C@@H]3SC[C@@H](O)[C@H](O)[C@H]3O)ccc12 | 1.31% [at 42.5 µM] (inactive) |
| CCN1CCN(C(=O)N[C@@H](C(=O)N[C@@H]2C(=O)N3[C@@H]2SC(C)(C)[C@H]3C(=O)O)c2ccccc2)C(=O)C1=O | 1.08% [at 42.5 µM] (inactive) |
| CC[N+](C)(CC)CC | 2.61% (inactive) |
| COc1cc(OC)cc(OC)c1 | -0.899% [at 42.5 µM] (inactive) |
| O=S(=O)(O)c1ccc(Cl)cc1 | 1.44% (inactive) |
| CC1=C(O)C(=O)CO1 | 0.644% (inactive) |
| CCOC(=O)CN1CCCC1=O | 9.87% [at 42.5 µM] (inactive) |

Target: Luciferin 4-monooxygenase (Photinus pyralis) (UniProt P08659)
Sequence (P08659 whole entry, looked up): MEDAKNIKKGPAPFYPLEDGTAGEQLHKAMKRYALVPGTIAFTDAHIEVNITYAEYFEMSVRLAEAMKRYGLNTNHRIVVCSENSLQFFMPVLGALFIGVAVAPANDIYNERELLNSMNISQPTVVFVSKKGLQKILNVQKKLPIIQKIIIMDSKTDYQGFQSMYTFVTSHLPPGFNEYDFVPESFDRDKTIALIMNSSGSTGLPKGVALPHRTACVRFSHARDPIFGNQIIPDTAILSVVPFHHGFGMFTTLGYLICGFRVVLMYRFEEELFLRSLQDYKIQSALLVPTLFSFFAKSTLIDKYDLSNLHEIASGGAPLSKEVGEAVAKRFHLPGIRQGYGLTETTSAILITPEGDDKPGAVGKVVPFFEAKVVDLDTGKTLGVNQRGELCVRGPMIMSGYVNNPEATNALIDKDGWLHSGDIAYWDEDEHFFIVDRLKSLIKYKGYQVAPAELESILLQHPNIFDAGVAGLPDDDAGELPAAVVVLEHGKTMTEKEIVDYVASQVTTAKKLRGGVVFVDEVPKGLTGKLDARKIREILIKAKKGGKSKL
Test: qHTS assay to identify small molecule inhibitors of firefly luciferase (AID 1224835); also: nearly all actives have a fitted effect of over 25% in size; also: potency is read from the fitted curve at half-maximal effect
Conditions: purified P. pyralis luciferase, luminescence inhibition; series mostly up to 115 µM; activity change, negative = inhibition: at the top concentration
Summary of the method: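 Quantitative HTS format; KM concentrations of both substrates. Purified P. pyralis FLuc activity quantified from luminescence images.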

| Compound | activity change, negative = inhibition | Potency |
| --- | --- | --- |
| Nc1nc(Cl)cc(Cl)n1 | 3.78% (inactive) |  |
| Cc1ccc(NC(N)=O)cc1 | -5.97% (inactive) |  |
| CCCC(=O)C(CC)Sc1ccoc1C (centres undefined) | 3.9% (inactive) |  |
| Cc1ccc(O)c(C(=O)c2ccccc2)c1 | -6.37% (inactive) |  |
| CCOC(=O)c1ccc(N(C)C)cc1 |  | 35.6 µM (active) |
| COC(=O)c1c(C)cc(O)c(C)c1O | -7.49% (inactive) |  |
| COc1cc(NS(=O)(=O)c2ccc(N)cc2)ncn1 | -2.15% [at 52.9 µM] (inactive) |  |
| Clc1ccc2c(c1)Nc1ccccc1S2 | -8.48% [at 52.9 µM] (inactive) |  |
| O=Cc1ccccc1S(=O)(=O)O | 1.72% (inactive) |  |
| CC(C)(O)c1ccc(C(C)(C)O)cc1 | 1.99% (inactive) |  |
| COc1cc(C(=O)NC2CCCNC2)cc(OC)c1OC (centres undefined) | -0.127% [at 52.9 µM] (inactive) |  |
| Cc1nc2ccc(Cl)cc2[nH]1 | 9.13% (inactive) |  |
| COC(=O)C(c1ccccc1Cl)N1CCc2sccc2C1 (centres undefined) | 3.6% [at 52.9 µM] (inactive) |  |
| CC1(C)S[C@@H]2[C@H](NC(=O)Cc3ccccc3)C(=O)N2[C@H]1C(=O)O (tested in a mixture with another compound) | 1.18% [at 52.9 µM] (inactive) |  |
| CCCCC(CC)CCC(CC(C)C)OS(=O)(=O)O (centres undefined) | 3.37% (inactive) |  |
| Nc1cc(S(=O)(=O)O)ccc1O | -3.78% (inactive) |  |
| O=C(O)COc1ccc2ccccc2c1 |  | 39.9 µM (active) |
| O=S(=O)(O)CC(O)CCl (centres undefined) | -0.712% (inactive) |  |
| O=C(c1ccccc1)c1cccc(O)c1 | -8.89% (inactive) |  |

| Compound | activity change, negative = inhibition | Potency |
| --- | --- | --- |
| O=C1Nc2ccccc2C1=O | 1.5% (inactive) |  |
| CCCC(C)C(O)CC (centres undefined) | 2.86% (inactive) |  |
| Cc1cc(N)no1 | 0.576% (inactive) |  |
| NNC(=O)OCc1ccccc1 | -0.491% (inactive) |  |
| CCCCCCC(O)CO (centres undefined) | 1.86% (inactive) |  |
| C=CCOC(=O)CCCCCCCC | 7.88% (inactive) |  |
| Cc1cc(C)c(C)c(C)c1 | 0.539% (inactive) |  |
| Cc1cc2c(cc1CC(=O)c1sccc1S(=O)(=O)Nc1onc(C)c1Cl)OCO2 | -0.112% [at 52.9 µM] (inactive) |  |
| C=C(C)C(=O)OCCOC1CC2CC1C1C=CCC21 (centres undefined) | -2.57% (inactive) |  |
| O=C(O)CCCCCCCCCC(=O)O | 4.48% (inactive) |  |
| CC(=O)OC1CCC(C(C)(C)C)CC1 (centres undefined) | 1.1% (inactive) |  |
| CCCCCCCCCCCBr | 0.245% [at 52.9 µM] (inactive) |  |
| Cc1cc(=O)oc2cc(O[C@@H]3SC[C@@H](O)[C@H](O)[C@H]3O)ccc12 | 5.36% [at 52.9 µM] (inactive) |  |
| CCN1CCN(C(=O)N[C@@H](C(=O)N[C@@H]2C(=O)N3[C@@H]2SC(C)(C)[C@H]3C(=O)O)c2ccccc2)C(=O)C1=O | -0.887% [at 52.9 µM] (inactive) |  |
| CC[N+](C)(CC)CC | -0.0973% (inactive) |  |
| COc1cc(OC)cc(OC)c1 | 3.33% [at 52.9 µM] (inactive) |  |
| O=S(=O)(O)c1ccc(Cl)cc1 | 0.553% (inactive) |  |
| CC1=C(O)C(=O)CO1 | -1.38% (inactive) |  |
| CCOC(=O)CN1CCCC1=O | 0.12% [at 52.9 µM] (inactive) |  |
